esBAF inh = Bmi1 luciferase reporter increase in mESCs, primary screen, esBAF inhibitor project, mouse ES cells, Bmi1 luciferase knock-in, single point. 350,000 tested, 2% active. AID 602393, 2012. 24 h; 100% = twice the neutral-well signal. reporter increase, % at 12.5 µM; in the data active = activation above about 40%; inconclusive = no clear call, values can overlap the other calls;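 note: a rise in the Bmi1 reporter signal indicates esBAF inhibition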
Wnt act = Wnt/beta-catenin pathway activators, primary screen, cell-based, plate reader, single point; Wnt/beta-catenin reporter cell assay, activator; activation, % at 9.35 µM; 300,000 tested, 1.2% active; in the data active = activation above about 30%, passing the limit was not always enough; inconclusive = no clear call, values can overlap the other calls
GAA850 FXN act = FXN promoter activators, primary screen, cell-based, luciferase luminescence, HEK293 lucGAA850. HEK293 lucGAA850 FXN promoter luciferase reporter, 24 h; percent of 10 µM SAHA response. activation, % at 6 µM. 360,000 tested, 0.56% active;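 active = activation above the average of all compounds screened plus 3 SD, cutoff fixed separately per campaign, cut at about 7.5% in these data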
AHR act = AHR activators, primary screen, cell-based, luminescence, luciferase reporter, human. Aryl hydrocarbon receptor (Homo sapiens), P35869. 320,000 tested, 2.5% active. activation, % at 5 µM. AID 2796, 2010. AHR-responsive luciferase reporter cells; in the data active = activation above about 47%
MITF act = activators of MITF-driven TRPM1 promoter reporter, primary screen, cell-based, SK-MEL-5, luciferase, single point | SK-MEL-5 TRPM1-promoter luciferase, 24 h; % of positive control, neutral wells = 0 | activation, % at 12.5 µM | 300,000 tested, 0.75% active | AID 588334, 2011;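 active = mean activation of at least 80% with every replicate also reaching 80%; inconclusive = mean reaches 80% but some replicate falls short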
Large screens that a line does not name were inactive. Compounds with a hit are over-represented: about 4.2% of the library has one in this group of screens.

COC(=O)[C@]1(Cc2ccccc2)N[C@H](CN(C)C(=O)Nc2ccc(C(F)(F)F)cc2)[C@@H]2C(=O)N(Cc3ccccc3)C(=O)[C@@H]21	none
COc1ccc(C(=O)Nc2cc(OC)c(Cl)cc2OC)cc1	none (no result: esBAF inh)
O=C(c1ccccc1)n1ccn(-c2ccccc2)c1=S	AHR act 51 (no result: Wnt act)
Nc1nc(CSc2ccccn2)nc(Nc2ccccc2)n1	esBAF inh 52, Wnt act 43, MITF act 152
CC1=CCC(COC(=O)Nc2ccccc2)CC1 (stereo not given)	esBAF inh 84, MITF act 126
COc1cc2c(cc1NC(=O)C(C)N1CCN(S(=O)(=O)c3ccc(C)c(C)c3)CC1)oc1ccccc12 (stereo not given)	AHR act 59
COC(=O)C1C(=O)c2c([nH]c(C(=O)OCC3CCCO3)c2C)CC1C (stereo not given)	esBAF inh 55.4, MITF act inconclusive
CCC(=O)N(C)C[C@H]1Oc2cc(C#CCN(C)C)ccc2S(=O)(=O)N([C@H](C)CO)C[C@@H]1C	none (no result: Wnt act, GAA850 FXN act, AHR act, MITF act)
O=C(c1ccccc1)N1CC[C@@H]2[C@@H](CO)Nc3ccc(-c4ccccc4F)cc3[C@@H]21	none (no result: Wnt act, GAA850 FXN act, AHR act, MITF act)
Cc1noc(C)c1COC(=O)c1ccc(-c2nc3ccccc3s2)s1	esBAF inh 65 (no result: Wnt act)
CCCCn1c(=NC(=O)c2ccco2)c(C(=O)OCC)cc2c(=O)n3ccccc3nc21	none
Cc1ccc(NC(=O)COc2ccccc2[N+](=O)[O-])nc1	Wnt act 53.9
CN(C)S(=O)(=O)Oc1cccc(C(=O)Nc2cccc(Cl)c2)c1	esBAF inh 44, Wnt act 31 (no result: MITF act)
Cc1nn(-c2ccccn2)c2c1-c1nc(N)ncc1CC2	esBAF inh inconclusive, AHR act 63, MITF act 110
O=C(Nc1nnc(-c2ccco2)s1)C1CCCCC1	esBAF inh 77 (no result: Wnt act)
CCC(=O)N(Cc1cc2ccccc2[nH]c1=O)C(C)C	none (no result: Wnt act)
O=C(N[C@@H]1CC[C@H](CCNC(=O)C2CCOCC2)O[C@H]1CO)c1ccncc1	none (no result: Wnt act, GAA850 FXN act, AHR act, MITF act)
COc1ccc(Nc2nc(C)cc(C)c2C#N)c(OC)c1	none
COc1cc(/C=N/Nc2ccccn2)ccc1O	Wnt act 37 (no result: esBAF inh)
N#C/C(=C\c1cccc2ccccc12)c1nn(-c2ccccc2)c(N)c1C#N	AHR act 56 (no result: esBAF inh, Wnt act, GAA850 FXN act, MITF act)
C[C@@H]1CN([C@@H](C)CO)C(=O)Cc2cc(NC(=O)Cn3cnnn3)ccc2O[C@H]1CN(C)C(=O)Nc1ccc(C(F)(F)F)cc1	none (no result: Wnt act, GAA850 FXN act, AHR act, MITF act)
Nc1cc([N+](=O)[O-])ccc1OCc1ccccc1	Wnt act 48.2 (no result: esBAF inh, AHR act)
C[C@H](CO)N1C[C@H](C)[C@@H](CN(C)Cc2ccc(Cl)c(Cl)c2)Oc2ccc(NC(=O)CCN3CCOCC3)cc2CC1=O	none (no result: Wnt act, GAA850 FXN act, AHR act, MITF act)
Cc1nc(NC(=O)c2ccco2)sc1-c1csc(Nc2ccc(Cl)cc2)n1	AHR act 75
FC(F)(F)c1nc(N2CCN(c3ccccc3)CC2)nc2c1CCCCC2	AHR act 65 (no result: esBAF inh)
C[C@@H]1CN([C@@H](C)CO)C(=O)c2c(c3ccccc3n2C)-c2ccccc2CO[C@H]1CN(C)S(=O)(=O)CC(F)(F)F	none (no result: Wnt act, GAA850 FXN act, AHR act, MITF act)
CCCCNC(=O)C1(C)CCCCN1C(=O)c1c(C)noc1C (stereo not given)	Wnt act 33 (no result: AHR act, MITF act)
O=C(O)CSc1ccc2ccccc2n1	none (no result: Wnt act)
CC(=O)Nc1ccc(NC(=O)CSc2nc3c([nH]c4ccccc43)c(=O)n2-c2ccccc2F)cc1	AHR act 58
COC(=O)C[C@@H]1CC[C@@H]2[C@@H](COc3ccc(NC(=O)c4cc(F)cc(F)c4)cc3C(=O)N2C)O1	none (no result: Wnt act, GAA850 FXN act, AHR act, MITF act)
CCC(=O)Nc1nc(C)c(-c2csc(Nc3cccc(O)c3)n2)s1	none
O=C(c1sc2cc([N+](=O)[O-])ccc2c1Cl)N1CCCCC1	none
CO[C@H]1CC[C@H]2CCN(C)C(=O)CCCN(C)C(=O)c3cccc(C#N)c3OC[C@@H]1O2	none (no result: Wnt act, GAA850 FXN act, AHR act, MITF act)
O=C(Nc1ncc2c(n1)-c1ccccc1CC2)C1CC1	AHR act 76
CCOC(=O)c1ccc(N=c2scc(C)n2CC)cc1	esBAF inh 57.7, Wnt act inconclusive
C/C(=N\NC(=O)COc1ccccc1[N+](=O)[O-])c1cccs1	esBAF inh 53.5, Wnt act 35.0, AHR act 57.4
COc1ccc(-c2c(-c3ccc(OC)nc3)c3ccccc3n2C)cc1	AHR act 63
COc1ccc(C(=O)Nc2cc3c(cc2Cl)OCCCO3)cc1	esBAF inh 58.9 (no result: Wnt act)
O=C(Nc1cccc(-c2nc3ccccc3[nH]2)c1)c1cccc(NC(=O)c2ccco2)c1	none (no result: Wnt act)
Cc1cccc(CCNC(=O)Cc2ccc(NC3=NC4CS(=O)(=O)CC4S3)cc2)c1 (stereo not given)	none (no result: MITF act)
C[C@H](CO)N1C[C@H](C)[C@@H](CN(C)S(=O)(=O)c2cn(C)cn2)OCCCC[C@H](C)Oc2ccc(NS(=O)(=O)c3ccc(F)cc3)cc2C1=O	none (no result: Wnt act, GAA850 FXN act, AHR act, MITF act)
CC(C)(C)C(=O)NNC(=O)c1cc2sccc2s1	Wnt act 41 (no result: esBAF inh)

Bioassay records (PubChem BioAssay)
